# Data: the supplement of paper PMC6555819
# Key:
# Experiment in all cases: PBM binding z-score (relative to random genomic background probes); higher = stronger binding; sequences stand for … in GC…GCGATTGACAGCGTAGAATGAAGG
# [1] = test system: FXR:RXRa (NR concentration 270 nM, RXRa partner concentration 90 nM)
# Method in brief: (§1)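 Scanned fluorescence from custom Agilent 4×180K protein-binding microarrays was regression-normalized. Binding z-scores use random background probes as reference. Ligand-free nuclear receptor dimers were incubated on the arrays for 1 h and detected with antibodies against each partner (one per run).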
# [2] = test system: LXRa:RXRa (NR concentration 270 nM, RXRa partner concentration 90 nM)
# Method in brief: as §1
# [3] = test system: LXRa homodimer (NR concentration 270 nM)
# Method in brief: as §1
# [4] = test system: LXRb:RXRa (NR concentration 270 nM, RXRa partner concentration 90 nM)
# Method in brief: as §1
# [5] = test system: LXRb homodimer (NR concentration 270 nM)
# Method in brief: as §1
# [6] = test system: PPARa:RXRa (NR concentration 270 nM, RXRa partner concentration 90 nM)
# Method in brief: as §1
# [7] = test system: PPARg:RXRa (NR concentration 180 nM, RXRa partner concentration 90 nM)
# Method in brief: as §1
# [8] = test system: PPARg:RXRa 270nM:90nM, anti-RXR (NR concentration 270 nM, RXRa partner concentration 90 nM)
# Method in brief: as §1
# [9] = test system: PPARg:RXRa 30nM:10nM, anti-RXR (NR concentration 30 nM, RXRa partner concentration 10 nM)
# Method in brief: as §1
# [10] = test system: PPARg:RXRa 90nM:30nM, anti-RXR (NR concentration 90 nM, RXRa partner concentration 30 nM)
# Method in brief: as §1
Sequence,PBM binding z-score [1],PBM binding z-score [2],PBM binding z-score [3],PBM binding z-score [4],PBM binding z-score [5],PBM binding z-score [6],PBM binding z-score [7],PBM binding z-score [8],PBM binding z-score [9],PBM binding z-score [10]
TAGAGTAGGTTACCAATGGGGCATTCAGCTTTCT,0.195,1.62,0.13,1.22,1.02,1.68,1.3,1.96,1.16,1.72
TTACCAAGGTGAGCTGAGGACGTTGATCCAACTC,1.1,-0.166,-0.767,-0.542,-1.14,0.258,-0.0163,-0.267,-0.263,-0.212
ACTATTAGTTGACTTAGGGCAACCGATACGACGC,0.119,0.0991,-0.0501,0.277,0.41,0.0707,0.995,0.159,0.448,0.379
TCTTGTAGATCAACAGTAGGTTAAGAAAGATCGA,0.361,0.659,0.0852,0.659,-0.18,1.13,0.249,1.49,2.78,2.39
CCTATTAGTTGTCCATAAGGGCAACCGAAGCTCG,0.902,0.553,0.8,0.558,1.17,0.459,0.174,0.706,-0.0798,0.365
AGAATGAGGGCACGCTGAGTTGATAGCAGAGTAG,1.27,1.11,-0.448,0.487,-0.735,2.7,2.69,2.62,0.921,1.87
AGAACGAGGGCACGCTGACTTGATAGCAGAGTAG,0.758,0.896,-0.482,0.363,-0.85,2.31,2.29,1.85,0.503,1.18
TCTTGTAGATAAAGCAGGTTAAGAAAGCCTGAGT,0.606,0.66,-0.172,0.585,-0.647,1.06,-0.166,1.54,2.82,2.17
ATCGAAAGGTCGAGGTGAGCATAGAGAAAGGGAA,4.16,3.42,-0.0507,2.7,0.363,4.61,3.46,3.8,1.66,2.84
CGTCAAAGTTCAACTACGGTAACGTAAAGCACGC,6.73,6.61,4.35,4.24,2.11,5.17,4.85,5.54,2.32,4.26
TAGCCTAGGTTATTGGGCCAGTATAGTACGCATC,-0.0933,0.0825,-0.331,0.173,-0.786,1.61,1.5,1.51,-0.136,0.762
CCTTACGGGTTACGAGGTTATAGCACGACGAGCG,1.8,2.11,0.0451,1.8,-0.317,3.36,2.89,3.03,0.671,1.8
TCTCGTAGATCAAAGGTTAAGAAAGCCGAAGCCT,1.56,1.85,-0.119,1.9,-0.471,3.46,4.19,5.74,4.84,6
CCTGCTAGGTCAATGGTCACCTAAAGCAGCTCGC,3.09,2.46,0.104,1.86,-0.189,3.68,5.66,5.88,3.3,5.26
GCTATAAGTTGAAAGGGCAACCGAATGATTCTCG,1.08,1.24,0.185,1.23,-0.471,3.05,2.26,3.37,1.46,3.15
GTAGACAGGTGAAACGCAGGTAACTCAGGGTGGC,0.081,0.114,-0.34,-0.0403,-0.733,0.941,0.744,0.425,-0.305,0.121
TAGCCTAGGTCATTCAGGGGCCGGTATAGAAAGC,4.65,3.59,1.03,2.73,1.63,3.57,1.87,2.46,0.494,1.41
AGAATGAGGTTATACGTAAATCAGGGAAGAAAGT,2.3,1.9,0.21,1.77,0.0752,3.24,2.5,2.79,0.991,2.07
CCTTCTAGGTCAATGGTCAGCTAAAGCAGCTCGC,3.17,2.37,0.146,1.58,0.698,4.34,7.25,6.5,5.76,7.12
CCGAGTAGGATATGGGGCATTCAGGCAACGGTGA,-0.328,-0.279,-0.104,-0.307,-0.496,1.11,1.26,2.01,0.579,1.45
TCGAGTAGGTTCGTCGGGGCATTCAGCCAACATA,0.282,0.37,-0.315,0.726,-0.765,0.757,-0.436,0.394,0.955,0.64
ACAGACAGGCGAGTGAAGGTAACTCAGCTGGACG,0.222,-0.221,-0.463,-0.649,-0.426,-0.25,0.686,-0.142,-0.453,-0.153
TCAGATAGGTAAAAGGTGAAAGTCGGTGTGGTAA,2.12,1.87,0.408,2.01,0.00585,4.67,6.03,6.8,6.55,7.29
AATACAGGGTCATCGTAAGCCAGAGTACGCACAG,7.41,6.05,2.24,4.69,1.14,6.1,6.63,5.96,2.84,4.83
